Experimental data: PubChem BioAssay AID2810 (NMMLSC, 2010)
Hit rate of the full screen: of about 1,200 compounds, about 65 (5%) were called active.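 The calls were made as follows: active = at either tested dose, response and 90th-percentile vesicle-stain brightness of CD8 cells under set limits and under 9% cells vesicle-bound; inactive = the rest.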 Many of the other results were omitted from the sample, so actives are more common in it than they were.

Experiment: modulators of CD8 T cell-vesicle binding, confirmation, cherry-picked primary hits, two concentrations (AID 2810);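 also: lower values mean blocking of vesicle binding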;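 as to percent response (vesicle binding): ratio of mean FL2 vesicle stain of CD8+ cells to that row's control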
Conditions: 2C CD8+ T cell-vesicle binding, flow cytometry; for double positive events: CD8+/vesicle+ events
[1] = at 15.4 µM, stronger effect = lower value

| SMILES | double positive events (at 7.7 µM) | double positive events [1] | percent response (vesicle binding) [1] | percent response (vesicle binding) (response, at 7.7 µM) |
| --- | --- | --- | --- | --- |
| O=C1CCCc2sccc2N1 | 17.6% | 1.1% | 33.4% (active) | 308% |
| CCN(Cc1ccccc1)C(=O)c1ccc(C)c(S(=O)(=O)N2CCCCC2)c1 | 11.9% | 30.2% | 197% (inactive) | 111% |
| Cc1ccc(CONC(=O)c2cccc([N+](=O)[O-])c2)cc1 | 27.4% | 16.3% | 328% (inactive) | 576% |
| CC1CC(C)(C)NC(=S)N1CC(=O)NCc1ccccc1Cl (configuration not stated) | 8.8% | 18.9% | 506% (inactive) | 79.3% |
| CCc1noc(C)c1C(=O)OC(C)C(=O)Nc1ccc2c(c1)OCO2 (configuration not stated) | 32.8% | 2.5% | 22% (active) | 329% |
| COc1ccc(NC(=O)CC2C(=O)N(Cc3ccccc3)C(=S)N2CCN2CCOCC2)cc1 (configuration not stated) | 13% | 0.6% | 20% (active) | 196% |
| COCCNC(=O)c1c[nH]c2ccc(OC)cc2c1=O | 18.7% | 13.1% | 154% (inactive) | 563% |
| Cc1cccc(NC(=O)C2CCN(S(=O)(=O)c3c(C)[nH]c(=O)[nH]c3=O)CC2)c1 | 9.4% | 12.6% | 434% (inactive) | 330% |
| CCOC(=O)c1sc(NC(=O)CSc2ncn[nH]2)c(C#N)c1C | 36.7% | 26.4% | 617% (inactive) | 394% |
| NC(=O)CCS(=O)(=O)CCN1CCN(S(=O)(=O)c2ccc3c(c2)CCC3)CC1 | 17.1% | 7.7% | 43.5% (active) | 183% |
| CCOC(=O)C1(Cc2cccc(OC)c2)CCN(C/C=C/c2ccccc2)CC1 | 25.8% | 11% | 119% (inactive) | 269% |
| CCCc1cc(=O)[nH]c(SCC(=O)N2c3ccccc3CC2C)n1 (configuration not stated) | 26.4% | 4.8% | 139% (inactive) | 285% |
| COc1cc2ccccc2cc1C(=O)NC1CCCCC1 | 11.7% | 19% | 121% (inactive) | 368% |
| CCn1cc(CNC(=O)c2ccc(Cl)c([N+](=O)[O-])c2)c(C)n1 | 18.4% | 8.4% | 244% (inactive) | 301% |
| CCCCNC(=O)c1cnc2n(c1=O)CCS2 | 38.7% | 14.7% | 184% (inactive) | 399% |
| Cc1ncc([N+](=O)[O-])n1Cc1cccc(F)c1 | 7.3% | 11.5% | 118% (inactive) | 274% |
| CCCN(Cc1ccc(N(C)C)cc1)CC1CC1 | 16.6% | 22.1% | 413% (inactive) | 436% |
| CCOC(=O)N1CCN(Cc2nc(-c3ccc(C)cc3)no2)CC1 | 14.7% | 4.6% | 63% (inactive) | 286% |
| CCOC(=O)C1(CC2CCCCO2)CCN(S(=O)(=O)c2ccc(C)s2)CC1 (configuration not stated) | 17.8% | 18.7% | 122% (inactive) | 196% |
| COCC(C)NC(=O)CSc1nc2cc(S(=O)(=O)N3CCCCC3)ccc2o1 (configuration not stated) | 13.5% | 13.6% | 131% (inactive) | 364% |
| O=C(NCC1CCCO1)C(=O)NCC(c1ccco1)N1CCN(c2ccc(F)cc2)CC1 (configuration not stated) | 35.6% | 10.4% | 199% (inactive) | 266% |

| SMILES | double positive events (at 7.7 µM) | double positive events [1] | percent response (vesicle binding) [1] | percent response (vesicle binding) (response, at 7.7 µM) |
| --- | --- | --- | --- | --- |
| CN(Cc1ccccc1)C(=O)c1ccc(NC(=O)Cc2cccc(NC(=O)C3CCCN(C(=O)C4CCC4)C3)c2)cc1 (configuration not stated) | 7.8% | 4.3% | 54.8% (active) | 219% |
| O=C(NCc1ccncc1)C(=O)NCC(c1ccco1)N1CCN(c2ccccc2F)CC1 (configuration not stated) | 28.7% | 13.3% | 251% (inactive) | 276% |
| CCc1ccc(NC(=S)N(CCCN2CCOCC2)Cc2ccccn2)cc1 | 22.2% | 40% | 339% (inactive) | 168% |
| COc1cccc(NC(=O)Nc2ccc3nc(C)c(C)nc3c2)c1 | 9.8% | 8.7% | 103% (inactive) | 154% |
| O=C(c1c[nH]c2ccccc12)N1CCN(Cc2ccccc2)CC1 | 13.7% | 10.6% | 47.9% (inactive) | 181% |
| O=C(CN1C(=O)COc2ccc(S(=O)(=O)N3CCCC3)cc21)NC1CC1 | 21.1% | 16.7% | 459% (inactive) | 268% |
| C=CCn1c(C)cc(-c2csc(NCC)n2)c1C | 11.2% | 24.9% | 196% (inactive) | 160% |
| Cc1ccc(CN2CC(=O)N3[C@H]4c5cc(C)ccc5OC[C@@H]4[C@H](c4ccccc4)[C@]3(C)C2=O)cc1 | 8.3% | 11.2% | 109% (inactive) | 231% |
| CCOC(=O)c1c(O)c2cc(Cl)ccc2n(CC)c1=O | 10.9% | 12% | 102% (inactive) | 127% |
| NC(=O)NC(=O)COC(=O)CN1C(=O)C2CCCCC2C1=O (configuration not stated) | 15.9% | 33.3% | 345% (inactive) | 151% |
| CCCCn1c(-c2ccccc2)nnc1-c1ccccc1 | 37.8% | 9.3% | 150% (inactive) | 219% |
| Cc1cc(C(=O)COC(=O)Cc2ccc(Cl)cc2)c(C)n1C | 13.6% | 22.5% | 160% (inactive) | 226% |
| COc1ccc(C2(O)CCN(CCCCOc3ccccc3)CC2)cc1 | 12.9% | 31.8% | 292% (inactive) | 174% |
| COc1cc2c(-c3cc(F)cc(F)c3)c(-c3ccsc3)oc(=O)c2cc1OC | 37.8% | 28.1% | 275% (inactive) | 271% |
| O=C(Cn1cc(C(F)(F)F)cc(Cl)c1=O)NCCc1ccc(Cl)cc1Cl | 11.1% | 1.7% | 16.3% (active) | 149% |
| O=C(Nc1nc(-c2ccccc2)cs1)c1ccc(N2CCOCC2)c([N+](=O)[O-])c1 | 8.4% | 25.6% | 552% (inactive) | 78.4% |
| Cc1nnc(NC(=O)c2ccc(S(=O)(=O)N(C)c3ccccc3)cc2)s1 | 9.6% | 37.9% | 156% (inactive) | 134% |
| COc1cc(CC(=O)OCC(=O)NCc2ccc(C)cc2)cc(OC)c1OC | 12.7% | 21.2% | 138% (inactive) | 165% |
| Cc1cccc(C(=O)OCC(=O)Nc2ccc3c(c2)OCCO3)c1O | 10.2% | 29.9% | 717% (inactive) | 113% |
| COc1ccc(NC(=O)Nc2c(O)ccc3ccccc23)cc1 | 5.2% | 17.7% | 132% (inactive) | 173% |
| COc1ccc(CNC(=O)c2cccnc2SC)cc1OC | 9.3% | 2% | 29.8% (active) | 180% |

| SMILES | double positive events (at 7.7 µM) | double positive events [1] | percent response (vesicle binding) [1] | percent response (vesicle binding) (response, at 7.7 µM) |
| --- | --- | --- | --- | --- |
| COc1ccc(NC(=S)N2CCN(c3ncccn3)CC2)c(OC)c1 | 30.6% | 14.7% | 195% (inactive) | 246% |
| CCC(C)c1ccc(NC(=O)NCc2cccnc2)cc1 (configuration not stated) | 8.6% | 27.9% | 260% (inactive) | 356% |
| COc1ccc([N+](=O)[O-])cc1NC(=O)c1ccc(N(Cc2ccccc2C)S(C)(=O)=O)cc1 | 8.4% | 2.9% | 47.7% (active) | 131% |
| COc1ccc2nc(SCC(=O)Nc3ccc4c(c3)OCCO4)[nH]c2c1 | 10.5% | 19.8% | 168% (inactive) | 164% |
| COc1ccc([C@H]2CC(=O)C=C(/C=C/c3ccccc3)C2)cc1 | 19.1% | 3.3% | 36.9% (active) | 286% |
| CC(C)(C)NC(=O)COc1ccc(CNCc2ccccn2)cc1 | 21.6% | 5.1% | 32.8% (active) | 227% |
| Cc1cccc(C)c1OCc1nnc(NC(=O)CSc2ccc(Cl)cc2)s1 | 31.8% | 24.4% | 211% (inactive) | 221% |
| Cc1c(NC(=S)NC(=O)CCc2ccccc2)c(=O)n(-c2ccccc2)n1C | 21.8% | 30.2% | 295% (inactive) | 278% |
| COc1ccc(Cl)cc1NS(=O)(=O)c1cccc(C(=O)NCC(C)(C)N2CCOCC2)c1 | 20.7% | 18.3% | 317% (inactive) | 710% |
| COc1ccc(S(=O)(=O)N2CCCC2C(=O)Nc2ccc(C(C)=O)cc2)cc1 (configuration not stated) | 6.8% | 18.3% | 384% (inactive) | 406% |
| CCOc1ccccc1NC(=O)CN(c1ccc(C)cc1)S(=O)(=O)c1c(C)noc1C | 30.1% | 16.7% | 129% (inactive) | 502% |
| CCCCn1c(N)c(N(CCOC)C(=O)c2c(CC)noc2C)c(=O)[nH]c1=O | 8.2% | 14.5% | 132% (inactive) | 298% |
| COc1cc(CNCCc2ccc(S(N)(=O)=O)cc2)ccc1OCC(=O)N1CCCCC1 | 11.5% | 19.2% | 229% (inactive) | 370% |
| CCOc1ccccc1NC(=O)c1ccc(CN2CCc3ccccc3C2)cc1 | 11.5% | 30% | 739% (inactive) | 110% |
| Cc1cc(C)nc(SCCn2c(N3CC(C)OC(C)C3)nc3c2c(=O)n(C)c(=O)n3C)n1 (configuration not stated) | 12.7% | 28.3% | 226% (inactive) | 172% |
| O=C(Cc1cccc(NC(=O)C2CCCN(C(=O)C3CC3)C2)c1)Nc1cccc(C(=O)N2CCCC2)c1 (configuration not stated) | 25% | 13.2% | 338% (inactive) | 438% |
| Cc1sc(NC(=O)CN2CCOCC2)c(C#N)c1C | 10.4% | 29% | 344% (inactive) | 364% |
| COCCN1C(=O)C(=O)/C(=C(/O)c2cccc(OC)c2)C1c1ccc(C)o1 (configuration not stated) | 12.5% | 16.5% | 205% (inactive) | 173% |
| Cc1noc(C)c1COc1ccc(C(=O)NCc2cccs2)cc1 | 6.2% | 22.1% | 165% (inactive) | 120% |
| O=C(NC(=S)NCc1ccco1)c1ccc(Br)cc1 | 18.8% | 5.9% | 52.9% (active) | 186% |
| Cc1c(C(=O)N(C)Cc2ccccc2)oc2ccc(S(=O)(=O)N3CCCC3)cc12 | 25.6% | 12.7% | 191% (inactive) | 229% |
